Each structure is given as a SMILES string. Out of some 360,000 compounds screened, about 16,000 (4.4%) were called active. Not shown: some 9% with an inconclusive outcome. This excerpt belongs to a sample that is enriched for actives. Values without a mark were called inactive. The call rests on the fitted dose curve; in most records, active means well fitted inhibition curve with a large enough effect; inconclusive means small, poorly fitted or top-dose-only effect; inactive means no such curve, though single readings can be large or run the other way.
On the % scale 0 is the no-effect control and ±100 the full control effect; potency means the concentration at half of the fitted maximal effect.

Sequence of Bromodomain adjacent to zinc finger domain protein 2B (Homo sapiens) (Q9UIF8 whole entry, looked up, the tested form may be a part): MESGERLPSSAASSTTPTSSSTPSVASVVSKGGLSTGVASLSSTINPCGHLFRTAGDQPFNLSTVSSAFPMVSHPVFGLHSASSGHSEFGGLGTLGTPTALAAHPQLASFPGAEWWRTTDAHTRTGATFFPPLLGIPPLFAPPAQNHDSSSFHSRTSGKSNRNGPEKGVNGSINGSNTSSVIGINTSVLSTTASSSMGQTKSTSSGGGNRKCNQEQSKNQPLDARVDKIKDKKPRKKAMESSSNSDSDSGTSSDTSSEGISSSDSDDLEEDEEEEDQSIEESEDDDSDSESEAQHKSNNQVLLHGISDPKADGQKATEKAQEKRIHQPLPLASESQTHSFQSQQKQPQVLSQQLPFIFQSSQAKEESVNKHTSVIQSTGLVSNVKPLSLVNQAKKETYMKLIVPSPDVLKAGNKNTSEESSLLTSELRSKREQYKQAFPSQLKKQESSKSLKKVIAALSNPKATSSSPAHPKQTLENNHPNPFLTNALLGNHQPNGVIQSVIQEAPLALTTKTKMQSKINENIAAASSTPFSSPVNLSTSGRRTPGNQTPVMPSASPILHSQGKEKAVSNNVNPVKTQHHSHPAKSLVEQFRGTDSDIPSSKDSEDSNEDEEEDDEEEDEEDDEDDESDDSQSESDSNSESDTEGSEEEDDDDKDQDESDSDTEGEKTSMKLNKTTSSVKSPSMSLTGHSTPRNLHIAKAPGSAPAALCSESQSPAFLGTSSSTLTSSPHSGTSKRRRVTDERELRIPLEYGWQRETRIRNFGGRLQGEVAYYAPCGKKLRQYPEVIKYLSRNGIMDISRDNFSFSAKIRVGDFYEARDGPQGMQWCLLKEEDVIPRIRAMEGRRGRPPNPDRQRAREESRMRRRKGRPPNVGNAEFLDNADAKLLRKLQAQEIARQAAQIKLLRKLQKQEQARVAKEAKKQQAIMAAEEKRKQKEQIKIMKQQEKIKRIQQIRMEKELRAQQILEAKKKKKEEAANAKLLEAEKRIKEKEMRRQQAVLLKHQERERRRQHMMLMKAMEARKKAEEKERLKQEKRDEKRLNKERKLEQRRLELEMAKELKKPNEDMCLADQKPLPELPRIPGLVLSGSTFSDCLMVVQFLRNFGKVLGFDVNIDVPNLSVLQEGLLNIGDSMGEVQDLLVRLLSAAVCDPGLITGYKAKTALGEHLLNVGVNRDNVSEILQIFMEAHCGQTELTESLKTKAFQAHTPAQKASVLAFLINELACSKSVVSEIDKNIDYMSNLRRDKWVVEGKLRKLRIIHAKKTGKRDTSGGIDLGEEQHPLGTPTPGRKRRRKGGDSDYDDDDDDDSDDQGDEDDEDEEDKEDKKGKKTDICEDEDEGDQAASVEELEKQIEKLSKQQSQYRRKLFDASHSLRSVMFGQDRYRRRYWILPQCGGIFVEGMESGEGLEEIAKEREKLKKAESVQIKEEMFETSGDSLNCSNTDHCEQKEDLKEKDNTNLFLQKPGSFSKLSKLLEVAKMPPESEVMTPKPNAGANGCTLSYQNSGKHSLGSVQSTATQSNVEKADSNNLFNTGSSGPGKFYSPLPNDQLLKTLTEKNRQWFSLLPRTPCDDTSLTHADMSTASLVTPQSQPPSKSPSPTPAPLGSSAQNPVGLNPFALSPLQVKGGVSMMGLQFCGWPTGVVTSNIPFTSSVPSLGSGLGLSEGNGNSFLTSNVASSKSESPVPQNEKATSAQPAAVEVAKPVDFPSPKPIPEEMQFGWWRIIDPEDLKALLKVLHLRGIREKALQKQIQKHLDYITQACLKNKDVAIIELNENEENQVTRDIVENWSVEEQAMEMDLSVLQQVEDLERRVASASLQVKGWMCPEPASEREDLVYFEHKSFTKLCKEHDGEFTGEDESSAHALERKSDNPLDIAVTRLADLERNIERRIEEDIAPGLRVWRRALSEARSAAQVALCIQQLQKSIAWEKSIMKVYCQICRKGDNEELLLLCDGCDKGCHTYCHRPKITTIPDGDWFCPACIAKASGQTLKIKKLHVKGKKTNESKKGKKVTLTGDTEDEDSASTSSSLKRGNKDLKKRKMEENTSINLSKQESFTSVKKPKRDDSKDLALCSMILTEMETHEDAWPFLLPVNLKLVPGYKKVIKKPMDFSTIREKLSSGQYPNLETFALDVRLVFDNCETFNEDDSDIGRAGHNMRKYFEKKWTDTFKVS

The test has as its target Bromodomain adjacent to zinc finger domain protein 2B (Homo sapiens) (UniProt Q9UIF8). Put plainly: qHTS Assay for Inhibitors of BAZ2B. Further: nearly all actives have a fitted effect of over 60% in size. Conditions: AlphaScreen BAZ2B-H3K14Ac peptide displacement; series mostly up to 114 µM; activity change, negative = inhibition: at the top concentration. An excerpt:
BAZ2B (bromodomain adjacent to zinc finger domain, 2B) belongs to a family of ubiquitously expressed bromodomain containing proteins, which biological function has not yet been elucidated. […] The interaction of BAZ2B with ISWI mediated by the BAZ1 motif has recently been described. […] The protocol is based on the AlphaScreen (PerkinElmer) displacement assay developed by NCGC [5], but uses the peptide ligand Biot-H3K14Ac, a high affinity binding partner for BAZ2B, in an AlphaScreen format. Although AlphaScreen has significant advantages with its utility in a variety of epigenetic target assays, the primary screening data provided in this deposition should be used with caution due to the prevalence of screening artifacts. The top compound concentration tested was 110uM in this assay, which increases number of actives and potential artifacts. An AlphaScreen counterscreen is highly recommended to be run against any putative actives to eliminate non-specific artifacts. Alternatively, one can use other AlphaScreen assays in PubChem to filter out promiscuous hits. Eberharter, A. et al. ACF1 improves the effectiveness of nucleosome mobilization by ISWI through PHD-histone contacts. The EMBO journal 23, 4029-4039. 2004. PMID: 15457208 [2] Jones, M.H. et al. A novel family of bromodomain genes. Genomics 63, 40-45. 2000. PMID: 10662543 [3] Yasgar, et al. Compound Management for Quantitative High-Throughput Screening. JALA. 2008 Apr;13(2):79-89. PMID: 18496600 [4] Inglese, et al. Quantitative high-throughput screening: a titration-based approach that efficiently identifies biological activities in large chemical libraries. Proc Natl Acad Sci. 1;103(31):11473-8. 2006. PMID: 16864780 [5] Quinn et al. A chemiluminescence-based method for identification of histone lysine methyltransferase inhibitors. Mol Biosyst 6(5): 782-8. 2010. PMID: 20567762 [6] Baell,Holloway. New substructure filters for removal of pan assay interference compounds (PAINS) from screening libraries and for their exclusion in bioassays. J Med Chem. 53(7):2719-40. 2010. PMID: 20131845 NIH Molecular Libraries Probe Production Network [MLPCN] NIH Chemical Genomics Center [NCGC] Structural Genomics Consortium (SGC) NIH Grant: 5U54 MH084681-02
To each well of a 1,536w plate, 2ul of BAZ2B protein (final 50nM) and 1ul biotinylated histone peptide acetylated at Lys14 [b-H3(5-23)K14Ac] (final 50nM) were added in 1x PBS buffer, pH 7.4, containing 0.01% Tween-20, using a nanoliter dispenser. Formation of a protein-peptide complex proceeded at room temperature for 30 min. A Kalypsys pin-tool was employed to transfer 23 nL of library compound solution in DMSO to each well. Following a 30 min incubation of the protein-peptide complex with compounds at room temperature, a mixture of 40 ug/mL each streptavidin-coated donor and nickel chelate acceptor AlphaScreen beads (final 10 ug/mL) were added in a 1ul dispense for a final volume of 4ul. A brief centrifugation followed (1000rpm, 1 min) and were then incubated protected from the light for 20 min at room temperature. Plates were read on an EnVision multilabel plate reader using the 1,536 plate HTS AlphaScreen aperture (excitation time 80 ms, measurement time 240 ms).
On the technique in general: In qHTS, concentration-response curves come from the screen itself.
Turning to `CCOc1ccccc1NC(=O)Cc1cccs1`, the Potency was 50.1 µM (active).
For the compound `Cc1ccccc1NC(=O)c1ccccc1NS(=O)(=O)c1cccc2cccnc12`, the “activity change, negative = inhibition” value was -10.2%.
In the case of `O=C(NC1CC(=O)N(c2ccc(F)cc2)C1)c1ccc(S(=O)(=O)N2CCCC2)cc1` (configuration not stated), the “activity change, negative = inhibition” value was -0.208%.
As for `CCCn1c(=N)c(C(=O)NCc2ccccc2)cc2c(=O)n3cccc(C)c3nc21`, the “activity change, negative = inhibition” value is 10.7%.
Still for that read-out and setting: next, `CC(=O)c1ccc(NC(=O)c2nc3nc(C)cc(C(F)F)n3n2)cc1`: 0.583%.
For the compound `CCN(CC)c1cc(NC2CCCCC2)c2c3c(onc13)-c1ccccc1C2=O`, the Potency was 3.55 µM (active).
Turning to `CCOc1cc(/C=N/NC(=O)CN2CCCCC2)ccc1O`, the Potency was 56.2 µM (active).
As for `Cc1ccc(NC(=O)CCN2C(=O)c3ccccc3C2=O)cc1C`, the “activity change, negative = inhibition” value is -0.264%.
The same measure, in the same setting: next, `C#CCN(N(C)c1ncc(C(F)(F)F)cc1Cl)S(=O)(=O)c1ccc2ccccc2c1`: 3.53%.
For the compound `CSc1nn(Cc2cccc(C)c2)c(N)c1S(=O)(=O)c1ccccc1`, the “activity change, negative = inhibition” value was 22.9%.
Same read-out and setting: next, `CC(O)c1ccc(OCCN(C)c2ccccn2)cc1` (configuration not stated): 0.0135%; `CCOc1ccccc1CNC(=O)c1cnc2c(-c3ccc(OCC)c(OCC)c3)c(C)nn2c1C`: -19.4%.
Still for that read-out and setting: as for `O=C(NCCc1csc(-c2ccc(C(F)(F)F)cc2)n1)C(=O)Nc1ccc(F)c(Cl)c1`, the figure is 1.15%.
Take `Cc1ccc(C(=O)N2c3ncnn3C3(CCCCC3)[C@@H]3CCCC[C@@H]32)cc1`: the “activity change, negative = inhibition” value is -14.5%.
The same measure, in the same setting: next, `CCCCn1cc(S(=O)(=O)c2ccc(OCC)cc2)c(=O)c2cc(OC)c(OC)cc21`: -34.9%; `CCN1C(=O)c2ccccc2Sc2ccc(NC(=O)Cc3ccc(OC)cc3)cc21`: -3.41%.
With `Fc1ccc(Br)cc1/C=N/n1cnnc1`, the “activity change, negative = inhibition” value was -0.0547%.
Consider `Cc1ccc(CSc2nc3ccsc3c(=O)n2CCC(C)C)cc1`, for which the “activity change, negative = inhibition” value was 78.6%.
Regarding `O=C(NCc1ccccn1)c1ccc2nc(-c3ccco3)c(-c3ccco3)nc2c1`, the Potency was 11.2 µM (active).
Consider `Fc1ccc(-c2nn(-c3ccccc3Cl)c3c2cnc2ccccc23)cc1`, for which the “activity change, negative = inhibition” value was -26.2%.
On the same count and under the same terms, next, `Cc1cc(C(=O)Nc2nnc(C3CC3)s2)c(C)s1`: 0.462%.
Regarding `Oc1cc2c(cc1O)CN(C(=S)NCCc1ccc(Cl)cc1)CCC2`, the Potency was 44.7 µM (active).
Turning to `COC(=O)c1cnc(N2CCN(c3ccccc3OC)CC2)c2ccccc12`, the “activity change, negative = inhibition” value was 42.6%.
Still for that read-out and setting: next, `CCCCC(=O)OC1=CN(Cc2ccccc2)S(=O)(=O)c2ccccc21`: 10.3%; `CC(C)(C)c1cc(C(=O)N/N=C/c2ccc([N+](=O)[O-])s2)n[nH]1`: -1.13%.
As for `C[N+]1(CCNC(=O)/C=N/O)CCCCC1`, the Potency was 79.4 µM (active).
As to `COc1ccc(Cn2ccn(Cc3cccc(OC)c3)c(=O)c2=O)cc1`, the “activity change, negative = inhibition” value was -26.1%.
The same measure, in the same setting: as for `COc1ccccc1-c1cc(C(F)(F)F)nc(S(=O)(=O)CCCC(=O)Nc2ccc(F)cc2F)n1`, the figure is -21.3%.
The same measure, in the same setting: next, `COc1ccc(Cl)cc1C(=O)Nc1ccc(N(C)C(C)=O)cc1`: -1.13%.
On the same count and under the same terms, next, `CCCOc1ccc(-c2cccc(NS(=O)(=O)c3ccccc3)c2)nn1`: 14.1%; `COc1ccc(CCNC(=S)N2CCN(S(=O)(=O)c3ccc(Cl)cc3)CC2)cc1`: -22.3%; `COc1ccc(-c2nc(CN3CCC(C(=O)NCc4ccccc4)CC3)c(C)o2)cc1OC`: -9.57%.
Regarding `CCOc1ccccc1C(=O)NC1(C(F)(F)F)NC(=O)N(CCc2ccc(OC)c(OC)c2)C1=O` (configuration not stated), the “activity change, negative = inhibition” value was -25.7%.
As to `CC(=O)c1sc(NC(=O)C2=NN(c3ccccc3)C(=O)CC2)nc1C`, the Potency was 70.8 µM (active).
Turning to `CN(C(=O)COC(=O)c1cc(-c2ccco2)nc2ccccc12)C1CCS(=O)(=O)C1` (configuration not stated), the Potency was 39.8 µM (active).
Consider `CC1CN(CCOc2ccccc2[N+](=O)[O-])CC(C)O1` (configuration not stated), for which the Potency was 25.1 µM (active).
For the compound `COc1ccc(-c2noc(CCC(=O)N(C)c3ccccc3C)n2)cc1`, the “activity change, negative = inhibition” value is 6.51%.
The same measure, in the same setting: next, `Cc1ccc(C)c(Cn2c(C(=O)O)c(CNCc3cccs3)c3ccccc32)c1`: -15.7%; `CCC(=O)N1CCc2cc(Br)cc(S(=O)(=O)Nc3ccc(C)cc3C)c21`: -0.535%.
Still for that read-out and setting: as for `COc1cccc(NC(=O)NCCN2CCCCC2)c1`, the figure is 7.24%; as for `CCOc1ccc(-n2c(SCC(=O)NCc3ccccc3)nc3n[nH]c(C)c3c2=N)cc1`, -0.2%; as for `COc1ccc(C)cc1-n1c(-c2ccc(C)cc2)cc2c1CC(C)(C)CC2=O`, -31.9%.
Turning to `CC1CN(C(=O)N2CCC(C(=O)NCc3cccs3)CC2)c2ccccc2O1` (configuration not stated), the “activity change, negative = inhibition” value was -1.78%.
On the same count and under the same terms, next, `CCOC(=O)c1cccc(NS(=O)(=O)c2cc(-c3cnc(C)o3)ccc2OC)c1`: -8.57%; `COc1ccc(NC(=O)c2ccc3oc(=O)c(S(=O)(=O)c4ccc(F)cc4)cc3c2)c(OC)c1`: -14.1%.
Still for that read-out and setting: next, `COc1cccc(N=C2SC(C(=O)Nc3cccc(Cl)c3)CC(=O)N2C)c1` (configuration not stated): 0.78%.
Regarding `Cc1csc(NC(=O)C2=COCCO2)n1`, the “activity change, negative = inhibition” value is 11.9%.
Still for that read-out and setting: as for `COc1ccc(CNC(=O)c2ccc3c(O)c(S(=O)(=O)c4ccccc4)c(=O)[nH]c3c2)cc1`, the figure is -23.6%; as for `O=C(O)c1ccc(/C=N/NC(=O)c2ccc(Br)cc2)cc1`, 0.96%; as for `O=C(NCc1ccc(F)cc1)c1ccc2nc(N3CCCCC3)sc2c1`, 9.7%.
On to `Cc1ccc(-c2nn(CCC(=O)Nc3ccc(Cl)c(Cl)c3)c(=O)c3ccccc23)cc1`, for which the “activity change, negative = inhibition” value was -11.8%.
With `O=C(O)C(c1ccccc1)N1C(=O)/C(=C\c2ccc(-c3cccc(Cl)c3)o2)SC1=S` (configuration not stated), the Potency was 22.4 µM (active).

Values taken from PubChem BioAssay AID504333 (National Center for Advancing Translational Sciences (NCATS), 2011).
